Results filed as inconclusive are left out. Where a call stands in place of a potency, no number is given. Activity calls are given as the source filed them. Calls follow the shape of the dose curve; as a rule, active = well fitted inhibition curve with a large enough effect; inconclusive = small, poorly fitted or top-dose-only effect; inactive = flat fitted curve, though single readings scatter. Non-standard residues stand in square brackets, D forms with d. Residues, ends and D or L forms follow the SMILES beside them. *: point of attachment. Nva = CCC[C@H](N)C(=O)O; Cbz = O=C(OCc1ccccc1)*
System: Zika virus NS2B-NS3 protease
Test: Primary screen GU AMC qHTS for Zika virus inhibitors (AID 1347154); also: nearly all actives have a fitted effect of over 70% in size
Settings: Zika NS2B-NS3 unlinked protease, AMC fluorogenic substrate; series mostly up to 54.1 µM
In short: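 Unlinked Zika NS2B hydrophilic domain/NS3 protease domain noncovalent complex (25 nM final) in 10 mM Tris-HCl pH 8.0, 0.01% Tween 20, with AMC peptide substrate. Fluorescence (ex 340, em 450 nm) change over 15 min, room temperature; percent inhibition fitted to 4-parameter Hill equation.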

| Compound | Potency |
| --- | --- |
| CC(=O)O[C@H]1C[C@@H]2CC[C@H]3[C@H]4C[C@H]([N+]5(C)CCCCC5)[C@@H](OC(C)=O)[C@@]4(C)CC[C@@H]3[C@@]2(C)C[C@H]1N1CCCCC1 | inactive |
| Oc1ccc(-c2ccc(-c3cc(Nc4cccc(CNC5CC5)c4)n[nH]3)cc2)c(O)c1 | inactive |
| O=c1ccn([C@@H]2O[C@H](CO)[C@H](O)[C@@H]2F)c(=O)[nH]1 | inactive |
| C[C@H](NC(=O)C(C#N)=Cc1cccc(Br)n1)c1ccccc1 | inactive |
| CC(=CC(=O)Nc1ccccc1C(=O)O)c1ccc2ccccc2c1 | inactive |
| COc1ccc(Nc2cc(-c3cnc(N)nc3)nc(N3CCOCC3)n2)cn1 | inactive |
| CC(=O)OCC(=O)[C@@]12N=C(C)O[C@H]1C[C@H]1[C@@H]3CCC4=CC(=O)C=C[C@]4(C)[C@@H]3[C@@H](O)C[C@@]12C | inactive |
| C[N+](C)([O-])CCNc1ccc(NCC[N+](C)(C)[O-])c2c1C(=O)c1c(O)ccc(O)c1C2=O | inactive |
| CCCCCN=C(N)NN=Cc1c[nH]c2ccc(OC)cc12 | inactive |
| CN(C)c1ccc2cc(C(=O)N[C@@H](CCCN=C(N)CCl)C(=O)NCc3ccccc3)ccc2c1 | inactive |
| CC(=O)NC(CS)C(=O)O (configuration not stated) | inactive |
| CC(C=CC=C(C)C=CC1=C(C)CCCC1(C)C)=CC=CC=C(C)C=CC=C(C)C=CC1=C(C)CCCC1(C)C | inactive |
| CCC[C@@H](C=O)NC(=O)[C@H](CC(C)C)NC(=O)[C@H](CC(C)C)NC(=O)OCc1ccccc1 (Cbz-Leu-Leu-[Nva]-aldehyde) | inactive |
| c1coc(CNc2ncnc3nc[nH]c23)c1 | inactive |
| CC[C@]12C=CCN3CC[C@@]4(c5cc([C@@]6(C(=O)OC)C[C@H]7C[C@@H](C(C)(F)F)CN(Cc8c6[nH]c6ccccc86)C7)c(OC)cc5N(C)[C@H]4[C@@](O)(C(=O)OC)[C@H]1OC(C)=O)[C@@H]32 | inactive |
| Cc1[nH]c(C=C2C(=O)Nc3ccccc32)c(C)c1CCC(=O)O | inactive |
| COc1cc(C[C@@H](CO)[C@H](CO)Cc2ccc(O)c(OC)c2)ccc1O | inactive |
| CC(C)N(CC[C@H](c1ccccc1)c1cc(CO)ccc1O)C(C)C | inactive |
| Cc1cn([C@@H]2O[C@H](CO)[C@@H](O)[C@H]2F)c(=O)[nH]c1=O | inactive |
| CC(C)c1cnn2c(NCc3ccccc3)cc(NCCCCCCN)nc12 | inactive |
| NC(=O)Nc1sc(-c2ccc(F)cc2)cc1C(N)=O | inactive |
| CC(C)NC[C@@H](C(=O)N1CCN(c2ncnc3c2[C@H](C)C[C@H]3O)CC1)c1ccc(Cl)cc1 | inactive |
| COc1cccc2c1C(=O)c1c(O)c3c(c(O)c1C2=O)C[C@@](O)(C(=O)CO)C[C@@H]3O[C@H]1C[C@H](N)[C@H](OC2CCCCO2)[C@H](C)O1 (some centres not stated) | inactive |
| CC(C)C[C@H](NC(=O)CNC(=O)c1cc(Cl)ccc1Cl)B1OC(=O)CC(CC(=O)O)(C(=O)O)O1 (some centres not stated) | inactive |
| Cn1cc(-c2cnn3c(N)c(Br)c([C@H]4CCCNC4)nc23)cn1 | inactive |
| CC(=O)N[C@H]1[C@@H]([C@H](O)[C@H](O)CO)OC(C(=O)O)=C[C@@H]1N=C(N)N | inactive |
| NC1=N[C@H]2[C@H](CS[C@H]2CCCCC(=O)O)N1 | inactive |
